Experimental findings from PubChem BioAssay (EPA / NIEHS) are described below.

Conditions in all cases: mRNA level, 48 h; actives raise or lower the signal
Read-out in assay [1]: Bcl-2 (BID) gene, BID (gene 637)
In words: LTEA_HepaRG_BID: Life Technologies and Expression Analysis (LTEA) Assay for Bcl-2 (BID) gene using HepaRG (AID 2283476). In a few lines:
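Duplicate 48 h treatments of HepaRG cells in serum-free induction medium spanned 100 uM downward in half-log steps, 0.5% DMSO. Transcript change quantified by qRT-PCR against three housekeeping genes, fitted up or down versus DMSO.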

Read-out in a further assay: Caspase-3 (Homo sapiens) (UniProt P42574)
In words: LTEA_HepaRG_CASP3: Life Technologies and Expression Analysis (LTEA) Assay for cysteine-aspartic acid protease (CASP3) using HepaRG (AID 2283477). In a few lines: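 Read-out is CASP3 mRNA level by TaqMan qRT-PCR in human HepaRG cells after 48 h chemical exposure. Eight half-log concentrations topping at 100 uM were tested in 0.5% DMSO; gain or loss was fitted relative to DMSO.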

Read-out in assay [2]: Cytochrome P450 (CYP24A1), CYP24A1 (gene 1591)
In words: LTEA_HepaRG_CYP24A1: Life Technologies and Expression Analysis (LTEA) Assay for Cytochrome P450 (CYP24A1) using HepaRG (AID 2283478). In a few lines:
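HepaRG, 48 h chemical exposure, 8-pt half-log CRC from 100 uM, 0.5% DMSO vehicle, duplicates. Endpoint: CYP24A1 mRNA by Fluidigm TaqMan qRT-PCR, normalized ACTB/GAPDH/POLR2A; gain/loss fit vs DMSO.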

Read-out in assay [3]: Cytochrome P450 (CYP1A2), CYP1A2 (gene 1544)
In words: LTEA_HepaRG_CYP1A2: Life Technologies and Expression Analysis (LTEA) Assay for Cytochrome P450 (CYP1A2) using HepaRG (AID 2283479). The method in brief:
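CYP1A2 transcript induction or loss, quantified by Fluidigm qRT-PCR against three housekeeping genes, was fitted bidirectionally against 0.5% DMSO controls. Human HepaRG cells received eight half-log concentrations from 100 uM over 48 h.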

Read-out in assay [4]: cysteine-aspartic acid protease (CASP8), CASP8 (gene 841)
In words: LTEA_HepaRG_CASP8: Life Technologies and Expression Analysis (LTEA) Assay for cysteine-aspartic acid protease (CASP8) using HepaRG (AID 2283480). The method in brief: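 Concentration-response in duplicate up to 100 uM (half-log steps, 0.5% DMSO) on differentiated HepaRG cultures for 48 h. Expression change of CASP8 mRNA is determined by TaqMan qRT-PCR with housekeeping-gene normalization.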

Read-out in assay [5]: Cytochrome P450 (CYP2B6), CYP2B6 (gene 1555)
In words: LTEA_HepaRG_CYP2B6: Life Technologies and Expression Analysis (LTEA) Assay for Cytochrome P450 (CYP2B6) using HepaRG (AID 2283481). In a few lines: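 HepaRG cells plated 48 h, switched to serum-free induction medium, then dosed 48 h (8 points, half-log from 100 uM, 0.5% DMSO). RNA isolated; CYP2B6 expression measured by qRT-PCR; gain or loss fitted relative to DMSO.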

Read-out in assay [6]: Cytochrome P450 2C19 (Homo sapiens) (UniProt P33261)
In words: LTEA_HepaRG_CYP2C19: Life Technologies and Expression Analysis (LTEA) Assay for CYP2C19 using HepaRG (AID 2283482). The method in brief:
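Transcript levels of CYP2C19 were quantified by qRT-PCR after HepaRG cells were treated for 48 hours with test chemicals up to 100 uM (eight half-log concentrations, 0.5% DMSO vehicle). Gain or loss of signal was fitted relative to DMSO.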

Read-out in a further assay: CYP2C8 (gene 1558)
In words: LTEA_HepaRG_CYP2C8: Life Technologies and Expression Analysis (LTEA) Assay for CYP2C8 using HepaRG (AID 2283483). The method in brief:
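This is a transcriptional endpoint in HepaRG cultures: 48 h exposure, highest concentration 100 uM. CYP2C8 mRNA is quantified by TaqMan qRT-PCR.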

Read-out in the next assay: CYP2C9 (gene 1559)
In words: LTEA_HepaRG_CYP2C9: Life Technologies and Expression Analysis (LTEA) Assay for CYP2C9 using HepaRG (AID 2283484). The method in brief:
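Eight-point concentration-response (highest 100 uM, half-log dilutions) in HepaRG cells for 48 h; CYP2C9 expression by qRT-PCR normalized to ACTB, GAPDH, POLR2A. Bidirectional fit, DMSO baseline.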

Read-out in the next assay: CYP2E1 (gene 1571)
In words: LTEA_HepaRG_CYP2E1: Life Technologies and Expression Analysis (LTEA) Assay for CYP2E1 using HepaRG (AID 2283485). The method in brief: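 CYP2E1 transcript measured by Fluidigm qRT-PCR against three housekeeping genes in human HepaRG cells treated 48 h (top 100 uM, half-log steps, 0.5% DMSO vehicle). Gain or loss fitted relative to DMSO baseline.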

Read-out in another assay: CYP4A11 (gene 1579)
In words: LTEA_HepaRG_CYP4A11: Life Technologies and Expression Analysis (LTEA) Assay for CYP4A11 using HepaRG (AID 2283486). In a few lines:
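HepaRG, 48 h chem exposure, 8 conc (100 uM top, half-log), 0.5% DMSO vehicle; qRT-PCR readout, housekeeping-gene normalized; bidirectional curve fit vs DMSO baseline.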

Read-out in assay [7]: Cytochrome P450 3A4 (Homo sapiens) (UniProt P08684)
In words: LTEA_HepaRG_CYP3A4: Life Technologies and Expression Analysis (LTEA) Assay for CYP3A4 using HepaRG (AID 2283487). The method in brief: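 In a human hepatic line (HepaRG), duplicate wells were treated 48 h with up to 100 uM chemical in half-log dilutions. Endpoint: CYP3A4 mRNA induction or loss relative to 0.5% DMSO vehicle, by qRT-PCR.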

Read-out in assay [8]: DNA damage-inducible transcript 3 (DDIT3), DDIT3 (gene 1649)
In words: LTEA_HepaRG_DDIT3: Life Technologies and Expression Analysis (LTEA) Assay for DNA damage-inducible transcript 3 (DDIT3) using HepaRG (AID 2283488). The method in brief: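 DDIT3 transcript was quantified by qRT-PCR with ACTB/GAPDH/POLR2A normalization after 48 h chemical treatment of differentiated HepaRG cells in 0.5% DMSO. Dosing was eight-point, half-log, top 100 uM, duplicate wells. Curves fitted bidirectionally versus DMSO.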

Read-out in assay [9]: Pro-epidermal growth factor (Homo sapiens) (UniProt P01133)
In words: LTEA_HepaRG_EGF: Life Technologies and Expression Analysis (LTEA) Assay for Epidermal growth factor (EGF) using HepaRG (AID 2283489). The method in brief: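 HepaRG, 48 h dosing, 100 uM top, half-log x8, 0.5% DMSO. Readout: TaqMan qRT-PCR (Fluidigm array), housekeeping-normalized. Gain or loss of signal fit vs DMSO.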

Read-out in assay [10]: Early growth response protein 1 (EGR1) transcription factor, EGR1 (gene 1958)
In words: LTEA_HepaRG_EGR1: Life Technologies and Expression Analysis (LTEA) Assay for Early growth response protein 1 (EGR1) transcription factor using HepaRG (AID 2283490). In a few lines:
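EGR1 expression change in human HepaRG after 48 h chemical exposure, assessed by housekeeping-normalized qRT-PCR; concentration-response up to 100 uM, fitted in both directions against DMSO controls.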

Read-out in assay [11]: Ezrin (EZR), EZR (gene 7430)
In words: LTEA_HepaRG_EZR: Life Technologies and Expression Analysis (LTEA) Assay for Ezrin (EZR) using HepaRG (AID 2283491). In a few lines: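 Gain or loss of EZR mRNA is scored relative to 0.5% DMSO in human HepaRG cultures treated 48 h with test chemicals in duplicate, eight half-log concentrations from 100 uM.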

Read-out in assay [12]: Cytochrome P450 3A7 (Homo sapiens) (UniProt P24462)
In words: LTEA_HepaRG_CYP3A7: Life Technologies and Expression Analysis (LTEA) Assay for CYP3A7 using HepaRG (AID 2283492). In a few lines:
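Human HepaRG liver cells, 48 h post-plating, switched to serum-free induction medium and exposed in duplicate for 48 h. Dosing: 100 uM top, half-log dilutions, 8 points, 0.5% DMSO vehicle. Read-out: CYP3A7 mRNA, gain or loss fitted against DMSO baseline.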

Read-out in another assay: CYP3A5 (gene 1577)
In words: LTEA_HepaRG_CYP3A5: Life Technologies and Expression Analysis (LTEA) Assay for CYP3A5 using HepaRG (AID 2283493). In a few lines:
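mRNA levels were quantified by qRT-PCR on Fluidigm arrays and normalized to three housekeeping genes. Differentiated HepaRG cells received 48 h exposure (top 100 uM, half-log steps, 0.5% DMSO vehicle, duplicate); bidirectional fitting versus DMSO.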

Read-out in assay [13]: Fatty Acid-Binding Protein 1 (FABP1), FABP1 (gene 2168)
In words: LTEA_HepaRG_FABP1: Life Technologies and Expression Analysis (LTEA) Assay for Fatty Acid-Binding Protein 1 (FABP1) using HepaRG (AID 2283494). The method in brief: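 Values reflect bidirectional concentration-response fitting of FABP1 mRNA change against 0.5% DMSO controls. Human HepaRG cultures received eight half-log doses (top 100 uM) for 48 h; expression quantified by TaqMan qRT-PCR with housekeeping-gene normalization.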

Read-out in assay [14]: Cytochrome P450 4A22 (Homo sapiens) (UniProt Q5TCH4)
In words: LTEA_HepaRG_CYP4A22: Life Technologies and Expression Analysis (LTEA) Assay for Cytochrome P450 4A22 (CYP4A22) using HepaRG (AID 2283495). The method in brief:
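Readout is CYP4A22 transcript induction or loss, quantified by qRT-PCR and normalized to ACTB, GAPDH and POLR2A. Human HepaRG cells receive test chemicals for 48 h at eight half-log concentrations from 100 uM in 0.5% DMSO.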

Active and inactive are the calls of the source. The calls were made as follows: active = hit-call score of the fitted dose curve at least 0.9, where 1 is the maximum; inactive = score below 0.9.

Caspase-3 (Homo sapiens), sequence (P42574 whole entry, looked up): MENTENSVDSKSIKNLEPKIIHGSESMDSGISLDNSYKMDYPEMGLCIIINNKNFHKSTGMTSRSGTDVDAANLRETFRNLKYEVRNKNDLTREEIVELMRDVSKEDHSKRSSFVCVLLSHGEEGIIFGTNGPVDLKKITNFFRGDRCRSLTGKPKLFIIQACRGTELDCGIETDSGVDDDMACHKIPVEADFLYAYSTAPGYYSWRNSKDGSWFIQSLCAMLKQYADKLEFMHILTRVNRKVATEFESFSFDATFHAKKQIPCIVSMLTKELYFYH
Cytochrome P450 3A7 (Homo sapiens), sequence (P24462 whole entry, looked up): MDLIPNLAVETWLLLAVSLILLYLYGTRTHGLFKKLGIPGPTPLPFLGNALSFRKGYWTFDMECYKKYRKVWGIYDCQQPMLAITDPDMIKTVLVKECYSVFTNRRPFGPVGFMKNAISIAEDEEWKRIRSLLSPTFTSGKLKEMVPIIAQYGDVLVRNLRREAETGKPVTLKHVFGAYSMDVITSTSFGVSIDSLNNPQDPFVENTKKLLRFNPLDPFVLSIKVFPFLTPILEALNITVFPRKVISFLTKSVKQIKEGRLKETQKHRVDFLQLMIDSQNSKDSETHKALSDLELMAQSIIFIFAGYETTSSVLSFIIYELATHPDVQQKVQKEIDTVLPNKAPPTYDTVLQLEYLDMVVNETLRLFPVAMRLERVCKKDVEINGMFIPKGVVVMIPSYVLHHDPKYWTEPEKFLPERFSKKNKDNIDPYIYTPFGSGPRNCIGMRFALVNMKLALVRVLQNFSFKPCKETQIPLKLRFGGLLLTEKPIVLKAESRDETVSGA
Cytochrome P450 2C19 (Homo sapiens), sequence (P33261 whole entry, looked up): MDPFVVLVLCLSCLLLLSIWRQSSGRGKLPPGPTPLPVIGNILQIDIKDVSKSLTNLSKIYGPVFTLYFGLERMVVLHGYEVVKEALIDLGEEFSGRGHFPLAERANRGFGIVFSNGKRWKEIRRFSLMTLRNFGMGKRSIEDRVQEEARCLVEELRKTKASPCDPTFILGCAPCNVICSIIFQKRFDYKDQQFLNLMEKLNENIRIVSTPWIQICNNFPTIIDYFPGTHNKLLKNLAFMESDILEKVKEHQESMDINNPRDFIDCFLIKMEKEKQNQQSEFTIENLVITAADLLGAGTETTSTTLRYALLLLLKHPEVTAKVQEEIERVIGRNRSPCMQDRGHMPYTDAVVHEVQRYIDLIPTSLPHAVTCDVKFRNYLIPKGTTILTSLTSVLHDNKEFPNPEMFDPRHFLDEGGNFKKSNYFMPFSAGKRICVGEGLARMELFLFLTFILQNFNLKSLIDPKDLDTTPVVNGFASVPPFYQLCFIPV
Cytochrome P450 3A4 (Homo sapiens), sequence (P08684 whole entry, looked up): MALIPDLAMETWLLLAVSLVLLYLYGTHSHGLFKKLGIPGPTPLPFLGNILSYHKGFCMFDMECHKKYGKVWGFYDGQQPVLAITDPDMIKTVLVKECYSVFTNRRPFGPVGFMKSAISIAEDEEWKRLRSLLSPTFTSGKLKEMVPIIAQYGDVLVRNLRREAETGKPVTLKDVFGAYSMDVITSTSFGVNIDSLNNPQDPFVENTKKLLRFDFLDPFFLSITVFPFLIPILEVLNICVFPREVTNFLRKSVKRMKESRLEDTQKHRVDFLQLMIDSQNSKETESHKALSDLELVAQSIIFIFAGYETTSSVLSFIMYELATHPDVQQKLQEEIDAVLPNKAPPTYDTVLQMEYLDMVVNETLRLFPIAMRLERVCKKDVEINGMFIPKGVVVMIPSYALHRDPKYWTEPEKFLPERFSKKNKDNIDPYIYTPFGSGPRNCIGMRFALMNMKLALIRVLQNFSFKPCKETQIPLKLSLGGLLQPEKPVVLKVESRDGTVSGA

With `Clc1nc(Cl)c(Cl)c(Cl)c1Cl`, the outcome (in assay [1]; with Caspase-3 (Homo sapiens); in assay [2]; in assay [3]; in [4]; in assay [5]) was inactive. The outcome (in [6]; with CYP2C8 (gene 1558); with CYP2C9 (gene 1559); with CYP2E1 (gene 1571); in the assay with CYP4A11 (gene 1579); in [7]) was inactive. For the same compound, the compound was called inactive (in assay [8]; in assay [9]; in [10]; in assay [11]; in assay [12]; in the assay with CYP3A5 (gene 1577)). The outcome in assay [13] and in assay [14] was inactive.
In the case of `CC(=O)OC[C@H]1O[C@@](COC(C)=O)(O[C@H]2O[C@H](COC(C)=O)[C@@H](OC(C)=O)[C@H](OC(C)=O)[C@H]2OC(C)=O)[C@@H](OC(C)=O)[C@@H]1OC(C)=O`, the outcome (in assay [1]; in the assay with Caspase-3 (Homo sapiens); in assay [2]; in assay [3]; in [4]; in assay [5]) was inactive. Besides, the compound was called inactive (in [6]; in the assay with CYP2C8 (gene 1558); with CYP2C9 (gene 1559); with CYP2E1 (gene 1571); with CYP4A11 (gene 1579); in [7]). Also, the call (in assay [8]; in assay [9]; in assay [10]; in assay [11]; in assay [12]; with CYP3A5 (gene 1577)) was inactive. Besides, the compound was classed as inactive in assay [13] and in assay [14].
The AC50 is the concentration at which the activity in the assay is half-maximal. Regarding `Cn1c(=O)cc(Oc2ccc(F)cc2F)c2cnc(NCC(C)(C)O)nc21`, the result (in assay [1]; in the assay with Caspase-3 (Homo sapiens); in assay [2]; in [4]; with CYP2C8 (gene 1558); with CYP2C9 (gene 1559)) was inactive. The call in [8], in assay [9], in assay [10], in assay [11], in assay [13] and in assay [14] was inactive. The AC50 in assay [3] is 16 µM (active); in assay [5], 6.6 µM (active); in assay [6], 14.6 µM (active); with CYP2E1 (gene 1571), 50 µM (active); in the assay with CYP4A11 (gene 1579), 50 µM (active); in assay [7], 50 µM (active). Further, the AC50 in assay [12] was 28.9 µM (active); in the assay with CYP3A5 (gene 1577), 50 µM (active).
Regarding `CC(C)CCCCCCOC(=O)c1ccc(C(=O)OCCCCCCC(C)C)c(C(=O)OCCCCCCC(C)C)c1`, the compound was classed as inactive (in [1]; with Caspase-3 (Homo sapiens); in assay [2]; in [4]; in assay [5]; in [6]). Besides, the result (with CYP2C8 (gene 1558); with CYP2C9 (gene 1559); with CYP2E1 (gene 1571); with CYP4A11 (gene 1579); in assay [7]; in assay [8]) was inactive. The result (in [9]; in [10]; in assay [11]; in assay [12]; with CYP3A5 (gene 1577); in assay [13]) was inactive. Also, the compound was classed as inactive in assay [14]. Besides, the AC50 in [3] was 14.4 µM (active).
`Cc1ccc(C)c(O)c1`: the call (in assay [1]; in the assay with Caspase-3 (Homo sapiens); in [2]; in assay [4]; in [6]; with CYP2C8 (gene 1558)) was inactive. Also, the outcome (with CYP2C9 (gene 1559); with CYP2E1 (gene 1571); with CYP4A11 (gene 1579); in assay [7]; in [8]; in assay [9]) was inactive. Also, the compound was classed as inactive (in [10]; in assay [11]; in assay [12]; with CYP3A5 (gene 1577); in assay [13]; in [14]). For the same compound, the AC50 in [3] and in assay [5] was 51.2 µM (active) throughout.
`COC(=O)CC(=O)OC`: the call (in assay [1]; with Caspase-3 (Homo sapiens); in assay [2]; in assay [3]; in [4]; with CYP2C8 (gene 1558)) was inactive. Further, the call (with CYP2C9 (gene 1559); in the assay with CYP4A11 (gene 1579); in assay [8]; in assay [9]; in assay [10]; in assay [11]) was inactive. Besides, the result (with CYP3A5 (gene 1577); in assay [14]) was inactive. Also, the concentration at half-maximal activity (AC50) was 1.93 µM (active) in [5]; 3.31 µM (active) in assay [6]; 33 µM (active) with CYP2E1 (gene 1571); 2.53 µM (active) in assay [7]; 3.64 µM (active) in assay [12]; 50 µM (active) in assay [13].
